Data from PubChem BioAssay (EPA / NIEHS).
Records with an inconclusive call do not appear. Active and inactive are the calls of the source. The calls were made as follows, unless noted: active = hit-call score of the fitted dose curve at least 0.9, where 1 is the maximum; inactive = score below 0.9.

Tests used:
[1] = target: Estrogen-related receptor gamma (Homo sapiens) (UniProt P62508); test: ATG_ERRg_TRANS: Attagene TRANS-FACTORIAL HepG2 Assay for human Estrogen-Related Receptor gamma (ERRg) (AID 2282977; active = hit-call score of the fitted dose curve at least 0.9, where 1 is the maximum;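 also: hits increase reporter signal over DMSO so potencies reflect activators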); details: HepG2 Attagene TRANS reporter, ERRg transactivation
In short: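 HepG2 cells transiently transfected with multiplexed GAL4-UAS reporter units and chimeric NR-Gal4 constructs were exposed to test chemicals for 24 h. Reporter mRNA was measured by RT-PCR, 6-FAM primer extension, HpaI digestion and capillary electrophoresis; gain-of-signal versus DMSO.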

[2] = target: Glucocorticoid receptor (Homo sapiens) (UniProt P04150); test: ATG_GR_TRANS: Attagene TRANS-FACTORIAL HepG2 Assay for human Glucocorticoid Receptor (GR) (AID 2282978; active = hit-call score of the fitted dose curve at least 0.9, where 1 is the maximum;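 also: activators score as hits since higher reporter transcript over DMSO is fitted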); details: HepG2 Attagene TRANS GR reporter, mRNA transcription
In short: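 HepG2 transient transfection, multiple reporter units, GAL4-UAS under NR-GAL4 chimera control. 24 h treatment. Reporter mRNA by RT-PCR/CE fluorescence, DMSO as negative control.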

[3] = target: Bile acid receptor (Homo sapiens) (UniProt Q96RI1); test: ATG_FXR_TRANS: Attagene TRANS-FACTORIAL HepG2 Assay for Farnesoid X Receptor (FXR) (AID 2282979; active = hit-call score of the fitted dose curve at least 0.9, where 1 is the maximum;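 also: hits raise reporter mRNA above DMSO so AC50 marks FXR activation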); details: HepG2 Attagene TRANS FXR-GAL4 reporter transcription
In short: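 Reporter transcripts from transfected HepG2 cells were measured 24 h after dosing, using RT-PCR with capillary electrophoresis of 6-FAM-labelled fragments. The read-out reflects activity of exogenous FXR-Gal4 chimera on GAL4-UAS units, with induction relative to DMSO.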

[4] = target: Oxysterols receptor LXR-alpha (Homo sapiens) (UniProt Q13133); test: ATG_LXRa_TRANS: Attagene TRANS-FACTORIAL HepG2 Assay for human Liver X Receptor alpha (LXRa) (AID 2282980; active = hit-call score of the fitted dose curve at least 0.9, where 1 is the maximum); details: HepG2 Attagene TRANS reporter, LXRa transactivation
In short: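 Chemical-induced reporter mRNA measured by RT-PCR with fluorescent labelling and capillary electrophoresis after 24 h dosing of transiently transfected HepG2 cells expressing exogenous NR-Gal4 chimeras; increases scored against DMSO baseline.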

[5] = target: Oxysterols receptor LXR-beta (Homo sapiens) (UniProt P55055); test: ATG_LXRb_TRANS: Attagene TRANS-FACTORIAL HepG2 Assay for human Liver X Receptor beta (LXRb) (AID 2282981; active = hit-call score of the fitted dose curve at least 0.9, where 1 is the maximum); details: HepG2 Attagene TRANS GAL4-LXRb reporter, mRNA
In short: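 HepG2 cells transiently transfected with multiple reporter transcription units carrying chimeric NR-Gal4 proteins acting on GAL4-UAS reporters; compound exposure 24 h. Reporter mRNA quantified by RT-PCR, 6-FAM labelling, HpaI digestion and capillary electrophoresis; gain of signal versus DMSO.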

[6] = target: Hepatocyte nuclear factor 4-alpha (Homo sapiens) (UniProt P41235); test: ATG_HNF4a_TRANS: Attagene TRANS-FACTORIAL HepG2 Assay for human Hepatocyte Nuclear Factor 4 alpha (HNF4a) (AID 2282982; active = hit-call score of the fitted dose curve at least 0.9, where 1 is the maximum); details: HepG2 HNF4a transactivation reporter, mRNA readout
In short: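 HepG2 cells transiently transfected with multiplexed GAL4-UAS reporter units responsive to chimeric NR-GAL4 proteins; compound exposure 24 h. Reporter mRNA quantified by RT-PCR, 6-FAM labelling, HpaI digestion and capillary electrophoresis; gain of signal versus DMSO baseline.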

[7] = ATG_M_32_TRANS: Attagene TRANS-FACTORIAL HepG2 Assay for M32 Transcription Factor (Internal Marker) (AID 2282984; active = hit-call score of the fitted dose curve at least 0.9, where 1 is the maximum;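 also: transcript level of a background control reporter unit measured by RT-PCR and capillary electrophoresis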); details: HepG2 Attagene TRANS M32 internal marker reporter
In short: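 HepG2 cells transiently transfected with multiple GAL4-UAS reporter transcription units, dosed for 24 hours; reporter mRNA quantified by RT-PCR, 6-FAM primer extension, HpaI digestion and capillary electrophoresis. Gain-of-signal fitted versus DMSO baseline; internal background-control marker.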

[8] = target: Nuclear receptor subfamily 4 group A member 2 (Homo sapiens) (UniProt P43354); test: ATG_NURR1_TRANS: Attagene TRANS-FACTORIAL HepG2 Assay for human Nuclear Receptor Related Protein 1 (NURR1) (AID 2282985; active = hit-call score of the fitted dose curve at least 0.9, where 1 is the maximum); details: HepG2 Attagene TRANS reporter, mRNA readout
In short: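 HepG2 cells transiently transfected with GAL4-UAS reporter units and chimeric NR-Gal4 constructs; chemical exposure 24 h. Reporter mRNA quantified by RT-PCR, fluorescent labelling and capillary electrophoresis; gain of signal fitted relative to DMSO baseline.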

[9] = target: Transcriptional activator Myb (Homo sapiens) (UniProt P10242); test: ATG_Myb_CIS: Attagene CIS-FACTORIAL HepG2 Assay for human Myeloblastosis (Myb) Proto-Oncogene Transcription Factor (AID 2282986); details: HepG2 Attagene CIS-FACTORIAL Myb reporter transcription; actives raise or lower the signal
In short: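 Multiplexed cis-reporter system in HepG2: transient transfection, 24 h treatment, mRNA readout by RT-PCR and capillary electrophoresis. Both increases and decreases are scored versus DMSO negative control.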

[10] = target: Nuclear respiratory factor 1 (Homo sapiens) (UniProt Q16656); test: ATG_NRF1_CIS: Attagene CIS-FACTORIAL HepG2 Assay for human Nuclear Respiratory Factor 1 (NRF1) Orphan Gene (AID 2282987); details: HepG2 NRF1 cis-element reporter, Attagene multiplex; actives raise or lower the signal
In short: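 Endogenous factor activity was captured via cis-element-driven reporter transcripts in HepG2 cells. Following 24 h chemical treatment, transcripts were quantified by RT-PCR and capillary electrophoresis.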

[11] = ATG_NFI_CIS: Attagene CIS-FACTORIAL HepG2 Assay for human Nuclear Factor I (NFI) (AID 2282989); details: HepG2 cis-regulatory reporter, NFI response element transcription; actives raise or lower the signal
In short: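 Reporter transcription driven by endogenous transcription factors in HepG2 cells; 24 h treatment. Quantitation by labelled RT-PCR fragments on capillary electrophoresis, gain- or loss-of-signal relative to DMSO.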

[12] = target: Myc proto-oncogene protein (Homo sapiens) (UniProt P01106); test: ATG_Myc_CIS: Attagene CIS-FACTORIAL HepG2 Assay for human Myelocytomatosis (Myc) Proto-Oncogene Transcription Factor (AID 2282990); details: HepG2, Attagene cis-reporter transcription factor activity; actives raise or lower the signal
In short: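 HepG2 cells transiently transfected with multiple cis-promoter-driven reporter transcription units, so endogenous TF activity is read. After 24 h compound exposure, reporter mRNA was quantified by RT-PCR, 6-FAM labelling, HpaI digestion and capillary electrophoresis; bidirectional fit versus DMSO.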

[13] = ATG_NF_kB_CIS: Attagene CIS-FACTORIAL HepG2 Assay for human Nuclear Factor Kappa B (NF-kB) (AID 2282991); details: HepG2 Attagene cis-factorial NF-kB reporter mRNA; actives raise or lower the signal
In short: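 After 24 h compound incubation, transfected HepG2 cells yield total RNA; reporter cDNA is PCR-amplified, end-labelled with 6-FAM, HpaI-digested and analysed on a genetic analyser. Endogenous factor activity, DMSO-referenced bidirectional fit.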

[14] = ATG_NRF2_ARE_CIS: Attagene CIS-FACTORIAL HepG2 Assay for human Nuclear Factor Erythroid 2 Related Factor 2 (NFR2) response to Antioxidant Response Elements (ARE) (AID 2282992); details: HepG2 Attagene ARE/NRF2 reporter, transcription factor activity; actives raise or lower the signal;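 as to AC50: reporter mRNA level measured by RT-PCR and capillary electrophoresis fluorescence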
In short: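 Transient MRTU transfection of HepG2; 24 h compound exposure; TriZol RNA, RT with oligo(dT), PCR, 6-FAM primer extension, HpaI cut, CE. Bidirectional fit vs DMSO.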

[15] = ATG_Oct_MLP_CIS: Attagene CIS-FACTORIAL HepG2 Assay for human Octamer-Binding Transcription Factor (Oct) (AID 2282993); details: HepG2 Attagene cis-factorial Oct reporter, mRNA; actives raise or lower the signal
In short: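 Transfected HepG2 cells, 24 h treatment. Reporter mRNA quantified by RT-PCR–capillary electrophoresis; bidirectional fitting against DMSO.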

[16] = target: Cellular tumor antigen p53 (Homo sapiens) (UniProt P04637); test: ATG_p53_CIS: Attagene CIS-FACTORIAL HepG2 Assay for human p53 Transcription Factor (AID 2282994); details: HepG2 p53 cis-element reporter, Attagene mRNA; actives raise or lower the signal
In short: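 HepG2, transient MRTU transfection (cis promoter elements, endogenous TFs); 24 h dosing; RNA isolation, RT-PCR, 6-FAM primer extension, HpaI digest, CE fluorescence; bidirectional fit vs DMSO.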

[17] = BSK_3C_TissueFactor: BioMAP Diversity Plus: 3C Assay for Tissue Factor Biomarker Activity (AID 2282997); details: BioMAP 3C HUVEC, tissue factor biomarker readout; actives raise or lower the signal
In short: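 Dosing of human umbilical vein endothelial cells preceded a 24 h incubation. Tissue Factor was then read by ELISA, with increases and decreases both scored relative to DMSO controls.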

[18] = BSK_3C_uPAR: BioMAP Diversity Plus: 3C Assay for Urokinase-type plasminogen activator receptor (uPAR) Biomarker Activity (AID 2282998); details: BioMAP 3C HUVEC, uPAR biomarker ELISA; actives raise or lower the signal
In short: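 Readout: ELISA for surface uPAR. System: human umbilical vein endothelial primary cells, 24 h after chemical exposure. Analysis: bidirectional fit, DMSO baseline.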

[19] = BSK_3C_VCAM1: BioMAP Diversity Plus: 3C Assay for Vascular cell adhesion molecule 1 (VCAM1) Biomarker Activity (AID 2282999); details: BioMAP 3C HUVEC, VCAM1 ELISA, cytokine-stimulated; actives raise or lower the signal
In short: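 Human umbilical vein endothelial cells were dosed with compound for 24 h, after which cell-surface VCAM-1 was quantified by ELISA. Bidirectional curve fitting used DMSO as negative control and activity baseline.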

[20] = ATG_M_06_TRANS: Attagene TRANS-FACTORIAL HepG2 Assay for M06 Transcription Factor (Internal Marker) (AID 2282983; active = hit-call score of the fitted dose curve at least 0.9, where 1 is the maximum;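 also: reporter transcript level by RT-PCR then capillary electrophoresis fluorescence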); details: HepG2 Attagene TRANS M06 internal marker reporter
In short: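 Cells: HepG2, transient multi-reporter transfection. Exposure: 24 h. Detection: RT-PCR, 6-FAM labelling, HpaI digestion (2 h, 37 °C), capillary electrophoresis. Baseline: DMSO.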

Measured: AC50

Sequence of Nuclear receptor subfamily 4 group A member 2 (Homo sapiens) (P43354 whole entry, looked up, the tested form may be a part): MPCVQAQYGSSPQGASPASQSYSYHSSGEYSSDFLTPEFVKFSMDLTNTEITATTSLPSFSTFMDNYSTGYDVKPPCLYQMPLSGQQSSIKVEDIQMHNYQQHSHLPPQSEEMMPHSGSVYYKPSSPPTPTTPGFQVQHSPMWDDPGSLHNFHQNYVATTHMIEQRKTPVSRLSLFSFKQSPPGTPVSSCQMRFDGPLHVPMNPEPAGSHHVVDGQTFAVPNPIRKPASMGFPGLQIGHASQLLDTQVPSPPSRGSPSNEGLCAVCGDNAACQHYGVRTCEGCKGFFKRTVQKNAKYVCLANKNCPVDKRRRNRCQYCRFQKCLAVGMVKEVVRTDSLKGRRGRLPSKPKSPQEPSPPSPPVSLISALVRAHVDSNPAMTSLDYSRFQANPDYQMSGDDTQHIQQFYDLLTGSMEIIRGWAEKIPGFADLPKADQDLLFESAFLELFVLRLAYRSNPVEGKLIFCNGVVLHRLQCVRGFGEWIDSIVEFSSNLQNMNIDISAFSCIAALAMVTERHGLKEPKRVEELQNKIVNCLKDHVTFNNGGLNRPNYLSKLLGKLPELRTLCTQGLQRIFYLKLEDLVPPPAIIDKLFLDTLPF
Sequence of Nuclear respiratory factor 1 (Homo sapiens) (Q16656 whole entry, looked up): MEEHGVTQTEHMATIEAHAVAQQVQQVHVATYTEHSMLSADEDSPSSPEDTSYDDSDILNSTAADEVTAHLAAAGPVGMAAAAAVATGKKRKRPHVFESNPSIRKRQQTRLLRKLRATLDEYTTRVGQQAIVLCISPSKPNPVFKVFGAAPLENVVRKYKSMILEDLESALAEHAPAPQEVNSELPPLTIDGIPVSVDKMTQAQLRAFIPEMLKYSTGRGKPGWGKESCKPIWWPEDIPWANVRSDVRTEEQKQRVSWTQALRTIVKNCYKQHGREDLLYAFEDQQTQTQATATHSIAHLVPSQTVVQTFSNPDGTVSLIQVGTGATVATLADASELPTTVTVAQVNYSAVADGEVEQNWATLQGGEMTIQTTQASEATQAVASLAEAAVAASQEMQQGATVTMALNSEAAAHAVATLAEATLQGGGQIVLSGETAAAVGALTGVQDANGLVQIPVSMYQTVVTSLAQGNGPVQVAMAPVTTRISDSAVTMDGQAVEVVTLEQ
Sequence of Cellular tumor antigen p53 (Homo sapiens) (P04637 whole entry, looked up): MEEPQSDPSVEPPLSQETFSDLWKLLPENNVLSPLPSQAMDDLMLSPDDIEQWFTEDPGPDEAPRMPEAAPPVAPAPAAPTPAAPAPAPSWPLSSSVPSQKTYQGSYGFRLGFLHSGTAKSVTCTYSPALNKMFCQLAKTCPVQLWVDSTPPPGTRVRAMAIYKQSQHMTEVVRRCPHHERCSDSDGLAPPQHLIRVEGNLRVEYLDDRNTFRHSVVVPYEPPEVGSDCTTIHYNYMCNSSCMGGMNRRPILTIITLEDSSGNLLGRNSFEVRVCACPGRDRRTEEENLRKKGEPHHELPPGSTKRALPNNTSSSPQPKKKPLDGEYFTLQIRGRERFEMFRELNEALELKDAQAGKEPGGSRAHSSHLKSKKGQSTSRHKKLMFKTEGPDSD
Sequence of Glucocorticoid receptor (Homo sapiens) (P04150 whole entry, looked up, the tested form may be a part): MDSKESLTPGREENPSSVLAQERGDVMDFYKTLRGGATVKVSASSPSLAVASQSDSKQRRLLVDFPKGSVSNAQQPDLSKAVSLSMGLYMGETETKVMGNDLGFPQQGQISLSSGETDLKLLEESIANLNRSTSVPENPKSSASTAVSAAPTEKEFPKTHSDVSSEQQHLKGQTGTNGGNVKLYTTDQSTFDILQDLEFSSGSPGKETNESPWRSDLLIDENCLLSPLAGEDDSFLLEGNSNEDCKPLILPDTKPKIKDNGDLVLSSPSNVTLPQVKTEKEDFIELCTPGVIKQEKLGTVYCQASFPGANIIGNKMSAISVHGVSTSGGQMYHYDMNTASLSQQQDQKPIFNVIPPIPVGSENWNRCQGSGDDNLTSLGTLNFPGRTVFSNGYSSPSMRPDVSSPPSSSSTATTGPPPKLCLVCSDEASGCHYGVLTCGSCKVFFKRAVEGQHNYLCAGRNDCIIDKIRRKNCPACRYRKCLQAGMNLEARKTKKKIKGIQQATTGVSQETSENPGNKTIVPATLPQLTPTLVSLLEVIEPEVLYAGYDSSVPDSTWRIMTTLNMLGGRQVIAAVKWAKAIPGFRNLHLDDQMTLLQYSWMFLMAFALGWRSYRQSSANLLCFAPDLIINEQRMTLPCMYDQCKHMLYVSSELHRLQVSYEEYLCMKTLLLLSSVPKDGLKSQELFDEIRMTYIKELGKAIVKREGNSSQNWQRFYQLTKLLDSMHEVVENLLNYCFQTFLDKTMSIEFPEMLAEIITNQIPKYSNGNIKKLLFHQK
Sequence of Estrogen-related receptor gamma (Homo sapiens) (P62508 whole entry, looked up, the tested form may be a part): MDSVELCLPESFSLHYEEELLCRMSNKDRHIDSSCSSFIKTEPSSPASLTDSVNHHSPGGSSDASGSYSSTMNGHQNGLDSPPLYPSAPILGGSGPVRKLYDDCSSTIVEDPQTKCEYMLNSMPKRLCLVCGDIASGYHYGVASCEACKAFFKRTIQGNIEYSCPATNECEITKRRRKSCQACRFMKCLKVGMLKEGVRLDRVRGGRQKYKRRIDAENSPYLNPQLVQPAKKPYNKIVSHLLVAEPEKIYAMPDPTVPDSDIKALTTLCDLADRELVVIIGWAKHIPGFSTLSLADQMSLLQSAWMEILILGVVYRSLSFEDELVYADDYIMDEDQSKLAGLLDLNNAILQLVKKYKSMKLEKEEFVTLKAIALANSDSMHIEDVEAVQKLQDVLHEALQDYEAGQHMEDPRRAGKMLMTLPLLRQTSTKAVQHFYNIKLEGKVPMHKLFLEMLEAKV
Sequence of Myc proto-oncogene protein (Homo sapiens) (P01106 whole entry, looked up): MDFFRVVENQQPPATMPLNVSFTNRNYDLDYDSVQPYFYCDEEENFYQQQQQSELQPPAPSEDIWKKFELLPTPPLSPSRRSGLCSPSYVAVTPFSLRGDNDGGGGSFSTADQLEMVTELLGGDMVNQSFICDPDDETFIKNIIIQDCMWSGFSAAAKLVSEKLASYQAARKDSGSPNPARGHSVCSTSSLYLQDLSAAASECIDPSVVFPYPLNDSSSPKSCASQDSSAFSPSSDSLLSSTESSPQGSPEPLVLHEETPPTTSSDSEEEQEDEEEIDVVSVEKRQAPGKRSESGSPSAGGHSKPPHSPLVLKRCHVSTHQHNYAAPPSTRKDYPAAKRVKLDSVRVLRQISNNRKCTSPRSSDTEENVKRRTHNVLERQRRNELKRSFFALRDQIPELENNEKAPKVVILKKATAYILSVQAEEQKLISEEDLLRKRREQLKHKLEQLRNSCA
Sequence of Bile acid receptor (Homo sapiens) (Q96RI1 whole entry, looked up, the tested form may be a part): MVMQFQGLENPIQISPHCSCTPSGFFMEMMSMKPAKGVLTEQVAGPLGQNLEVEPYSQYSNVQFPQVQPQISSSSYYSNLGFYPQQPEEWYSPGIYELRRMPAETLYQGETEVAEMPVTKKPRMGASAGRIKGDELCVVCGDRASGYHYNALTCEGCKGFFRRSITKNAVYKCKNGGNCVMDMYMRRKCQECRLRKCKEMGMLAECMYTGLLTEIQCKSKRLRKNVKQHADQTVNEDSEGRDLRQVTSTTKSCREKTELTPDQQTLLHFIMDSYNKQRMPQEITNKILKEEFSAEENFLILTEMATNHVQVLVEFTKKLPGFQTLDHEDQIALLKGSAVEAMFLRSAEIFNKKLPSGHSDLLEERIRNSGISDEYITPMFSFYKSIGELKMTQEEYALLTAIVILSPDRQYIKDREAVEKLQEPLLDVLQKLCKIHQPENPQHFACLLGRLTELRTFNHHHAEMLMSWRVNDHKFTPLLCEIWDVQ
Sequence of Hepatocyte nuclear factor 4-alpha (Homo sapiens) (P41235 whole entry, looked up, the tested form may be a part): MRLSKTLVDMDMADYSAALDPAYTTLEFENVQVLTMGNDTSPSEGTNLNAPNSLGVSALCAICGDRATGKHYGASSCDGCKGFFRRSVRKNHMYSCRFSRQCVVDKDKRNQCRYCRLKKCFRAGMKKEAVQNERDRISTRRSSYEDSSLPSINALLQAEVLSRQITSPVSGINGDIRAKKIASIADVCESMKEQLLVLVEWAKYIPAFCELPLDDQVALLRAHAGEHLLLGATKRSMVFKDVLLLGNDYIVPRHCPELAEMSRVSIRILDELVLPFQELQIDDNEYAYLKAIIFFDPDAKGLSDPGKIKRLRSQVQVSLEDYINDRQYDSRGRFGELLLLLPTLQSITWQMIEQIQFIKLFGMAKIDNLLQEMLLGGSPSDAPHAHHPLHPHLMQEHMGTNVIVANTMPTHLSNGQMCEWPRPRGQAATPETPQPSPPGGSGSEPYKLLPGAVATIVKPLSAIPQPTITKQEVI
Sequence of Oxysterols receptor LXR-alpha (Homo sapiens) (Q13133 whole entry, looked up, the tested form may be a part): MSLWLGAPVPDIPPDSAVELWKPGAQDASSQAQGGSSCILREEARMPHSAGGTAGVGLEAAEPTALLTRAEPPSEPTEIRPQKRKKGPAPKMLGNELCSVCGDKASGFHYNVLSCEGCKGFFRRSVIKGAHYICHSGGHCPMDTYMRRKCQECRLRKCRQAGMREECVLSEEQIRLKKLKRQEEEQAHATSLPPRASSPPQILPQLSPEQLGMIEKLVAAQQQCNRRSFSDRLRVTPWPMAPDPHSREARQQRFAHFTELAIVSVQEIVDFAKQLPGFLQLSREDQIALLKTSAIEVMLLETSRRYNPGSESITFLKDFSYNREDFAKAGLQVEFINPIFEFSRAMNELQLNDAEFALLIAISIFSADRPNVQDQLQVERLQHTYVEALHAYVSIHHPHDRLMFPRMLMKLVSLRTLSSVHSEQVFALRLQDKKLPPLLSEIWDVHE

OCCC(F)(F)C(F)(F)C(F)(F)C(F)(F)F
inactive: [1] | [2] | [3] | [4] | [5] | [6] | [7] | [8] | [9] | [10] | [11] | [12] | [13] | [14] | [15] | [16] | [17] | [18] | [19]

OCCNCCO
inactive: [1] | [2] | [6] | [7] | [9] | [10] | [11] | [12] | [14] | [15] | [17] | [18] | [19]

OC[C@H]1O[C@@](CO)(O[C@H]2O[C@H](CO)[C@@H](O)[C@H](O)[C@H]2O)[C@@H](O)[C@@H]1O
inactive: [1] | [3] | [7] | [8] | [9] | [11] | [12] | [13] | [15] | [17] | [18] | [19]
active: [14] 58.6 µM

O=S(=O)(O)CCC(F)(F)C(F)(F)C(F)(F)C(F)(F)C(F)(F)C(F)(F)F
inactive: [1] | [2] | [3] | [4] | [5] | [6] | [7] | [9] | [10] | [11] | [12] | [13] | [14] | [15] | [16] | [17] | [18] | [19]

OCc1ccccc1
inactive: [1] | [2] | [5] | [6] | [20] | [7] | [9] | [11] | [12] | [13] | [14] | [15] | [17] | [18] | [19]

CCOc1ccc2[nH]cc(C(=O)NCc3ccccc3)c(=O)c2n1
active: [14] 9.32 µM
inactive: [1] | [6] | [7] | [8] | [9] | [11] | [12] | [15] | [17] | [18] | [19]

c1ccc2cc3ccccc3cc2c1
active: [17] 2.03 µM
inactive: [1] | [2] | [7] | [9] | [10] | [11] | [12] | [13] | [14] | [15] | [16] | [18] | [19]

O=C(Cl)C(F)(F)C(F)(F)C(F)(F)C(=O)Cl
inactive: [1] | [2] | [3] | [4] | [5] | [6] | [7] | [9] | [10] | [11] | [12] | [13] | [14] | [15] | [16] | [17] | [18] | [19]
